From PubChem BioAssay (EPA / NIEHS)
Several values for one entry are separate records, joined by “and”; a condition that tells them apart may be missing. Equal values may be shown once. Results filed as inconclusive are left out. A structure can be active in one record and inactive in another. Activity calls are given as the source filed them. How the source made its calls, unless noted: active means hit-call score of the fitted dose curve at least 0.9, where 1 is the maximum; inactive means score below 0.9.

Legend:
[1] = target: Myc proto-oncogene protein (Homo sapiens) (UniProt P01106); assay: ATG_Myc_CIS: Attagene CIS-FACTORIAL HepG2 Assay for human Myelocytomatosis (Myc) Proto-Oncogene Transcription Factor (AID 2282990); conditions: HepG2, Attagene cis-reporter transcription factor activity; actives raise or lower the signal
Myc proto-oncogene protein (Homo sapiens), sequence (P01106 whole entry, looked up): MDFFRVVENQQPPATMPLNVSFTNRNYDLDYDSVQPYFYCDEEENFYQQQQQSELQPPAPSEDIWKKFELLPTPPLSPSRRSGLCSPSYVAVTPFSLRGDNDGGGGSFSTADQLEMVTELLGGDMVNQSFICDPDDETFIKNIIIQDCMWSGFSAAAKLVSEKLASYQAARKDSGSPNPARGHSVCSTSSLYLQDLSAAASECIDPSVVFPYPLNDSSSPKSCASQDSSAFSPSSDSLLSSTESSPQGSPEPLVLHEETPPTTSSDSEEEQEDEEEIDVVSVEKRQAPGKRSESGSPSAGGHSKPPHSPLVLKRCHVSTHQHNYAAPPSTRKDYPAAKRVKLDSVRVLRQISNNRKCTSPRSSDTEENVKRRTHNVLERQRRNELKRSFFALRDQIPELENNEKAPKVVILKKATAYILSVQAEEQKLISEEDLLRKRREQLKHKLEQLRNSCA
In short: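 Multiplexed cis-reporter transcription in HepG2 cells after 24 h chemical treatment. Reporter mRNA measured by RT-PCR and capillary electrophoresis fluorescence; activity fitted bidirectionally against DMSO control.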

[2] = ATG_NRF2_ARE_CIS: Attagene CIS-FACTORIAL HepG2 Assay for human Nuclear Factor Erythroid 2 Related Factor 2 (NFR2) response to Antioxidant Response Elements (ARE) (AID 2282992); conditions: HepG2 Attagene ARE/NRF2 reporter, transcription factor activity; actives raise or lower the signal
In short: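 Endogenous transcription factor activity read out as reporter transcript levels (RT-PCR plus capillary electrophoresis, fluorescence) in transiently transfected HepG2 cells. Measured at 24 h after dosing; gain or loss of signal fitted versus DMSO.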

[3] = BSK_3C_uPAR: BioMAP Diversity Plus: 3C Assay for Urokinase-type plasminogen activator receptor (uPAR) Biomarker Activity (AID 2282998); conditions: BioMAP 3C HUVEC, uPAR biomarker ELISA; actives raise or lower the signal
In short: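 Cell-surface uPAR on HUVEC (3C system) read by ELISA at 24 h post-treatment, with DMSO as baseline and fitting in both directions. Parallel cultures stained with SRB to flag overt cytotoxicity.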

[4] = BSK_3C_VCAM1: BioMAP Diversity Plus: 3C Assay for Vascular cell adhesion molecule 1 (VCAM1) Biomarker Activity (AID 2282999); conditions: BioMAP 3C HUVEC, VCAM1 ELISA, cytokine-stimulated; actives raise or lower the signal
In short: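 Vascular primary endothelium (human umbilical vein) was exposed to chemicals and assayed 24 h later. VCAM-1 levels came from ELISA, with DMSO serving as baseline for bidirectional fitting.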

[5] = BSK_4H_Eotaxin3: BioMAP Diversity Plus: 4H Assay for Eotaxin 3 Biomarker Activity (AID 2283000); conditions: primary human endothelial cells (HUVEC); actives raise or lower the signal
In short: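 Eotaxin-3 (CCL26) levels were measured by ELISA in HUVEC primary cultures 24 h post-dosing. Gain or loss of signal was fitted in both directions, with DMSO serving as baseline and negative control.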

[6] = target: human Peroxisome Proliferator-activated Receptor alpha (PPARa), PPARA (gene 5465) (UniProt Q07869); assay: ATG_PPARa_TRANS: Attagene TRANS-FACTORIAL HepG2 Assay for human Peroxisome Proliferator-activated Receptor alpha (PPARa) (AID 2283001; active means hit-call score of the fitted dose curve at least 0.9, where 1 is the maximum)
human Peroxisome Proliferator-activated Receptor alpha (PPARa), PPARA (gene 5465), sequence (Q07869 whole entry, looked up, the tested form may be a part): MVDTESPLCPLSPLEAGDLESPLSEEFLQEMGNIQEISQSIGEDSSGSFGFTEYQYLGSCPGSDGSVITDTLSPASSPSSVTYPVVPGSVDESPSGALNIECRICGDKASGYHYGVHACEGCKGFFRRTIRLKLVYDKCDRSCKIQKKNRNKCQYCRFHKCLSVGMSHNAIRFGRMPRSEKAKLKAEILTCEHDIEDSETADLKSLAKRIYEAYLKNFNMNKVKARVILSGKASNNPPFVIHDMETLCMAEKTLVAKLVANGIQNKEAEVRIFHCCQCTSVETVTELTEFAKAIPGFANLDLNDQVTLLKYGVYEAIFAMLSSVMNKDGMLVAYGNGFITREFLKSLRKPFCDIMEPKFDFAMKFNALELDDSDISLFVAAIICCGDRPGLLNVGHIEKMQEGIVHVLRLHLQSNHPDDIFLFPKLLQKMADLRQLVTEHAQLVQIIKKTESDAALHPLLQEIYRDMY
In short: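 Exposure: 24 h, transiently transfected HepG2 cells. Endpoint: GAL4-UAS reporter mRNA, RT-PCR with capillary electrophoresis fluorescence. Baseline: DMSO; increases fitted.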

[7] = target: human Peroxisome Proliferator-activated Receptor delta (PPARd), PPARD (gene 5467) (UniProt Q03181); assay: ATG_PPARd_TRANS: Attagene TRANS-FACTORIAL HepG2 Assay for human Peroxisome Proliferator-activated Receptor delta (PPARd) (AID 2283002; active means hit-call score of the fitted dose curve at least 0.9, where 1 is the maximum)
human Peroxisome Proliferator-activated Receptor delta (PPARd), PPARD (gene 5467), sequence (Q03181 whole entry, looked up, the tested form may be a part): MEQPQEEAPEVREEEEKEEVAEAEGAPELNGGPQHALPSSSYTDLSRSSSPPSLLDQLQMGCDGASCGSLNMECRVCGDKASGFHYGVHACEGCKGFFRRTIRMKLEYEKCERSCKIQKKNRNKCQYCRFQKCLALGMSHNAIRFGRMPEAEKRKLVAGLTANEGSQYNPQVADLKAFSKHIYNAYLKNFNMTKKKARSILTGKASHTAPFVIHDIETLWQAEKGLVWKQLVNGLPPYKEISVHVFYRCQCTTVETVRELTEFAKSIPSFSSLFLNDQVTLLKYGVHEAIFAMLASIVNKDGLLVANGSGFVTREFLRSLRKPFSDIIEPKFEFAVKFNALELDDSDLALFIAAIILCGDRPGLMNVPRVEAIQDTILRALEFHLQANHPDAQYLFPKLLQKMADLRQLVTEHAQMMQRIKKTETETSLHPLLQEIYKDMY
In short: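 Multiplexed trans-activation format: HepG2 liver cells expressing exogenous NR-Gal4 chimeras and GAL4-UAS reporters were exposed for 24 h. Reporter mRNA was detected by RT-PCR with capillary electrophoresis fluorescence; activity fitted as gain of signal relative to DMSO.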

[8] = read-out: Intercellular Adhesion Molecule 1 (ICAM1), ICAM1 (gene 3383); assay: BSK_3C_ICAM1: BioMAP Diversity Plus: 3C Assay for Intercellular Adhesion Molecule 1 (ICAM1) Biomarker Activity (AID 2283003); conditions: primary human endothelial cells (HUVEC); actives raise or lower the signal
In short: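 ELISA read-out of ICAM-1; HUVEC (primary human), 3C system, 24 h post-dosing; bidirectional fit vs DMSO baseline.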

[9] = BSK_3C_Proliferation: Cell Proliferation Assessment in the BioMAP Diversity Plus: 3C Assay (AID 2283006); conditions: primary human endothelial cells (HUVEC);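 on AC50: potency may reflect either rise or fall in cell number versus DMSO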
In short: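 HUVEC, sub-confluent; 48 h chemical exposure; 10% TCA fix, 0.1% SRB stain, A560 total protein. Gain or loss of signal fitted both directions vs DMSO control.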

[10] = target: Nuclear receptor subfamily 1 group I member 2 (Homo sapiens) (UniProt O75469); assay: ATG_PXR_TRANS: Attagene TRANS-FACTORIAL HepG2 Assay for human Pregnane X Receptor (PXR) (AID 2283008; active means hit-call score of the fitted dose curve at least 0.9, where 1 is the maximum)
Nuclear receptor subfamily 1 group I member 2 (Homo sapiens), sequence (O75469 whole entry, looked up, the tested form may be a part): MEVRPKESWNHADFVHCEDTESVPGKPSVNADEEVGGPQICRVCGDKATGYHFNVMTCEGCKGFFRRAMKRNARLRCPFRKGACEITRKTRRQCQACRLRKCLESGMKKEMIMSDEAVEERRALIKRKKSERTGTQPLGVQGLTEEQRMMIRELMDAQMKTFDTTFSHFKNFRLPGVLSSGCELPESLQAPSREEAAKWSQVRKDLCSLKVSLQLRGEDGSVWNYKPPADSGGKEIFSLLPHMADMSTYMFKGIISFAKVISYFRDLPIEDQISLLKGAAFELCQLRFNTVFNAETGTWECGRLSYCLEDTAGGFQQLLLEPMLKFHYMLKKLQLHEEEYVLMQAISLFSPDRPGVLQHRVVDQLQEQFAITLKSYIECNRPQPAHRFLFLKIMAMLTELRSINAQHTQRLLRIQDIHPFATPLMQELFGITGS
In short: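 Transactivation by exogenous PXR–GAL4 fusion measured as reporter transcript induction after 24 h compound treatment of transfected human HepG2 cells. Read-out via RT-PCR and capillary electrophoresis of labelled fragments, fitted upward relative to DMSO.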

[11] = target: human RAR-related Orphan Receptor beta (RORb), RORB (gene 6096) (UniProt Q92753); assay: ATG_RORb_TRANS: Attagene TRANS-FACTORIAL HepG2 Assay for human RAR-related Orphan Receptor beta (RORb) (AID 2283010; active means hit-call score of the fitted dose curve at least 0.9, where 1 is the maximum)
human RAR-related Orphan Receptor beta (RORb), RORB (gene 6096), sequence (Q92753 whole entry, looked up, the tested form may be a part): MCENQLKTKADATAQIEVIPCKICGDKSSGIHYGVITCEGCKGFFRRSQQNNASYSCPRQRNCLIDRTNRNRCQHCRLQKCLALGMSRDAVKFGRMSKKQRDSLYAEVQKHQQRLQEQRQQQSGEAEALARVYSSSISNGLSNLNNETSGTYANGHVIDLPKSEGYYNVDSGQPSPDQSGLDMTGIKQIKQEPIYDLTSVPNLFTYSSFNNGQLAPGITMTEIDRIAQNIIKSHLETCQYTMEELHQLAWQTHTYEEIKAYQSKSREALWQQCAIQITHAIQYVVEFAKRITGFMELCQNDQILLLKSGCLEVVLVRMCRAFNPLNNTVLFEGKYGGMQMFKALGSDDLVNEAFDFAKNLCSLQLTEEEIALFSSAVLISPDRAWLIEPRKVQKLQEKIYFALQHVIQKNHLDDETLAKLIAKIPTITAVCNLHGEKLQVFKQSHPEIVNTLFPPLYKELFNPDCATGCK
In short: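 HepG2, transient MRTU transfection (GAL4-UAS reporters, exogenous NR-Gal4 chimeras); 24 h compound exposure; total RNA → RT-PCR → 6-FAM primer extension → HpaI digest → CE fluorescence. Positive direction vs DMSO baseline.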

[12] = target: Cellular tumor antigen p53 (Homo sapiens) (UniProt P04637); assay: ATG_p53_CIS: Attagene CIS-FACTORIAL HepG2 Assay for human p53 Transcription Factor (AID 2282994); conditions: HepG2 p53 cis-element reporter, Attagene mRNA; actives raise or lower the signal
Cellular tumor antigen p53 (Homo sapiens), sequence (P04637 whole entry, looked up): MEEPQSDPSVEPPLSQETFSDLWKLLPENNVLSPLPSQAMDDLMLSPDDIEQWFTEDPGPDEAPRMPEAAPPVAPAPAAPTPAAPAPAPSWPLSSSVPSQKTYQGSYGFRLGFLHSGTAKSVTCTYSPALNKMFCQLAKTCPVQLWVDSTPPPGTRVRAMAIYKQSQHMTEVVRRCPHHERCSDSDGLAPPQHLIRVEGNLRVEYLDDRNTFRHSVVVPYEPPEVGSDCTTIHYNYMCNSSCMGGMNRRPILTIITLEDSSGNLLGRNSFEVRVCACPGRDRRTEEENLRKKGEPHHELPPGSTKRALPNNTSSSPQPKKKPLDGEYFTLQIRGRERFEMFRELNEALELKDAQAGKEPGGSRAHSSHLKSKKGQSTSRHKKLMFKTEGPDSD
In short: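 Endogenous p53 activity read in transiently transfected HepG2 from a cis-element-driven reporter transcript after 24 h exposure. RNA reverse-transcribed, PCR-amplified, fluorescently labelled and sized by capillary electrophoresis; gain or loss fitted against DMSO baseline.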

[13] = target: human Retinoic Acid Receptor beta (RARb), RARB (gene 5915) (UniProt P10826); assay: ATG_RARb_TRANS: Attagene TRANS-FACTORIAL HepG2 Assay for human Retinoic Acid Receptor beta (AID 2283004; active means hit-call score of the fitted dose curve at least 0.9, where 1 is the maximum)
human Retinoic Acid Receptor beta (RARb), RARB (gene 5915), sequence (P10826 whole entry, looked up, the tested form may be a part): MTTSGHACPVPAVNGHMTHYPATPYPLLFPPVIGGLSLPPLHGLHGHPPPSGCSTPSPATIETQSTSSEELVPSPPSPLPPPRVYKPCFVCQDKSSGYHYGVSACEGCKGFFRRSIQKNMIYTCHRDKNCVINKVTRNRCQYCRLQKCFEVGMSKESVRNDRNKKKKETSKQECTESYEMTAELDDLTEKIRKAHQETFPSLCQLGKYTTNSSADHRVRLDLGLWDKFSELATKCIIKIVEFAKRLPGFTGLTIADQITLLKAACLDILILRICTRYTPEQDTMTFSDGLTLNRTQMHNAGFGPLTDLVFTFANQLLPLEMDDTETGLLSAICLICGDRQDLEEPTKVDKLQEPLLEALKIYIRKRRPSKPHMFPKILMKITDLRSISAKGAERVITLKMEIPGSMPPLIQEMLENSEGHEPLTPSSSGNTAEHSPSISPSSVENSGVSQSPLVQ
In short: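 HepG2 cells were transiently transfected with GAL4-UAS reporter units that report activity of exogenous chimeric NR-Gal4 proteins, then exposed to compound for 24 h. Reporter mRNA was quantified by RT-PCR with capillary electrophoresis fluorescence, as gain of signal over DMSO.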

[14] = target: Retinoic acid receptor alpha (Homo sapiens) (UniProt P10276); assay: ATG_RARa_TRANS: Attagene TRANS-FACTORIAL HepG2 Assay for human Retinoic Acid Receptor alpha (RARa) (AID 2283005; active means hit-call score of the fitted dose curve at least 0.9, where 1 is the maximum)
In short: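 HepG2 cells transiently transfected with multiple reporter units expressing chimeric RARα-GAL4 fusion, with GAL4-UAS-driven reporters. After 24 h compound exposure, reporter mRNA induction quantified by RT-PCR and capillary electrophoresis with fluorescent labeling; gain-of-signal fitted relative to DMSO control.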

[15] = target: Peroxisome proliferator-activated receptor gamma (Homo sapiens) (UniProt P37231); assay: ATG_PPARg_TRANS: Attagene TRANS-FACTORIAL HepG2 Assay for human Peroxisome Proliferator-activated Receptor-gamma (PPARg) (AID 2283007; active means hit-call score of the fitted dose curve at least 0.9, where 1 is the maximum)
Peroxisome proliferator-activated receptor gamma (Homo sapiens), sequence (P37231 whole entry, looked up, the tested form may be a part): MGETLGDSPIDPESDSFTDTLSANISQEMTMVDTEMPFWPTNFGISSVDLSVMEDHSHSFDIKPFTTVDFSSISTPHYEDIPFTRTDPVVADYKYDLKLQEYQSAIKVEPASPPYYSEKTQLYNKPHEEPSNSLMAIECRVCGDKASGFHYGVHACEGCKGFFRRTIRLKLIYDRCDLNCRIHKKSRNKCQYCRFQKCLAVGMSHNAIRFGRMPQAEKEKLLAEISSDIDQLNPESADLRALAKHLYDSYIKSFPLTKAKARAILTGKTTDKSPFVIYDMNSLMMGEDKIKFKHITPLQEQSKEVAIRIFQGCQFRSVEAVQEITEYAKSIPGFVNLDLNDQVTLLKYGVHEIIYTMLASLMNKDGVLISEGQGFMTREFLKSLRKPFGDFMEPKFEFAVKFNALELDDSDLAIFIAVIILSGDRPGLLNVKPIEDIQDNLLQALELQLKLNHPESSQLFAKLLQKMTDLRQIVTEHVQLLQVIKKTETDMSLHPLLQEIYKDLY
In short: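 A TRANS-format multiplexed reporter assay measures activity of an exogenous chimeric NR-Gal4 protein in HepG2 cells. After 24 h of chemical exposure, reporter transcripts are amplified, fluorescently labelled and sized by capillary electrophoresis, with gain of signal scored against DMSO.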

[16] = target: human Retinoic Acid Receptor gamma (RARg), RARG (gene 5916) (UniProt P13631); assay: ATG_RARg_TRANS: Attagene TRANS-FACTORIAL HepG2 Assay for human Retinoic Acid Receptor gamma (RARg) (AID 2283009; active means hit-call score of the fitted dose curve at least 0.9, where 1 is the maximum)
human Retinoic Acid Receptor gamma (RARg), RARG (gene 5916), sequence (P13631 whole entry, looked up, the tested form may be a part): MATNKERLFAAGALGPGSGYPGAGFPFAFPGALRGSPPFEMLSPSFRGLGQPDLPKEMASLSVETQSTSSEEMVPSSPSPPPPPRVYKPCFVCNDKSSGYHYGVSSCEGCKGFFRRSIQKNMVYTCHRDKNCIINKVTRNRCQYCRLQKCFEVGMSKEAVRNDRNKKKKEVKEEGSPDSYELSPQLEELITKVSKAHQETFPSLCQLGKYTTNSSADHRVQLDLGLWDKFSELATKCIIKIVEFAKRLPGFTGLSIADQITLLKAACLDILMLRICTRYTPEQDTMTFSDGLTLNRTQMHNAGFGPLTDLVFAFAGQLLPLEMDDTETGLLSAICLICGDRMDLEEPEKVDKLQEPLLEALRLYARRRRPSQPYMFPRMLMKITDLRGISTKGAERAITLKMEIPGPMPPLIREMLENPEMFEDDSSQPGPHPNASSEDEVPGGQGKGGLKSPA
In short: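 Readout: reporter transcript levels via RT-PCR, 6-FAM primer-extension labelling, HpaI digestion and capillary electrophoresis. Cells: HepG2 carrying transfected RARg-GAL4 chimera plus UAS reporter set. Dosing 24 h; DMSO negative control.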

[17] = target: human RAR-related Orphan Receptor gamma (RORg), RORC (gene 6097) (UniProt P51449); assay: ATG_RORg_TRANS: Attagene TRANS-FACTORIAL HepG2 Assay for human RAR-related Orphan Receptor gamma (RORg) (AID 2283011; active means hit-call score of the fitted dose curve at least 0.9, where 1 is the maximum)
human RAR-related Orphan Receptor gamma (RORg), RORC (gene 6097), sequence (P51449 whole entry, looked up, the tested form may be a part): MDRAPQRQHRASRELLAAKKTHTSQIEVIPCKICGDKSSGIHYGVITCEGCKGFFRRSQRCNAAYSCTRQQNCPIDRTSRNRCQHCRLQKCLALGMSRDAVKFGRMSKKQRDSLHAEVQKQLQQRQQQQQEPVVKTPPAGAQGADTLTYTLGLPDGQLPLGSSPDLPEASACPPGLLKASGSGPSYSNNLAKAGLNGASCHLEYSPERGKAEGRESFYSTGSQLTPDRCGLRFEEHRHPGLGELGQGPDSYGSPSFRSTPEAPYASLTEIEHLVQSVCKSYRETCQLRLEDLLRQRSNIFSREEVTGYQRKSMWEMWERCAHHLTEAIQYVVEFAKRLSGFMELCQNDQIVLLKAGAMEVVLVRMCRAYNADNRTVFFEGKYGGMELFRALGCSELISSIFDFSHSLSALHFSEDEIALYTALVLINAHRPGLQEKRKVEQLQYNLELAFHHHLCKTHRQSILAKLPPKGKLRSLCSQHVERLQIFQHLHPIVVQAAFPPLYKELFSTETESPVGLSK
In short: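 HepG2 cells transiently transfected with GAL4-UAS reporter units and chimeric RORg-Gal4 construct; after 24 h chemical exposure, reporter mRNA measured by RT-PCR with fluorescent capillary electrophoresis, gain of signal fitted against DMSO.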

[18] = ATG_Oct_MLP_CIS: Attagene CIS-FACTORIAL HepG2 Assay for human Octamer-Binding Transcription Factor (Oct) (AID 2282993); conditions: HepG2 Attagene cis-factorial Oct reporter, mRNA; actives raise or lower the signal
In short: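 Readout is reporter transcript level from RT-PCR with fluorescent primer extension and capillary electrophoresis, fitted in both directions against DMSO. Transfected HepG2 reporter units report endogenous factor activity after 24 h dosing.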

[19] = BSK_3C_TissueFactor: BioMAP Diversity Plus: 3C Assay for Tissue Factor Biomarker Activity (AID 2282997); conditions: BioMAP 3C HUVEC, tissue factor biomarker readout; actives raise or lower the signal
In short: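 Tissue Factor measured by ELISA, 24 h after treatment of primary HUVEC in the BioMAP 3C setting.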

[20] = ATG_NF_kB_CIS: Attagene CIS-FACTORIAL HepG2 Assay for human Nuclear Factor Kappa B (NF-kB) (AID 2282991); conditions: HepG2 Attagene cis-factorial NF-kB reporter mRNA; actives raise or lower the signal
In short: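 Endogenous transcription factor activity in HepG2 was captured via cis-regulated reporter constructs; after 24 h dosing, reporter mRNA was reverse-transcribed, amplified, fluorescently labelled and sized by capillary electrophoresis, with activity fitted bidirectionally relative to DMSO.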

Measured: AC50

Cc1[nH]nc2c1N=C(c1ccccc1Cl)c1cc([N+](=O)[O-])ccc1N2
inactive: [6] | [7] | [8] | [10] | [11]
active: [1] 0.353 µM | [2] 19.8 µM | [3] 4.73 µM | [4] 3.03 µM | [5] 1.4 µM | [9] 0.547 µM

COCN(COC)c1nc(N(COC)COC)nc(N(COC)COC)n1
inactive: [1] | [2] | [18] | [12] | [3] | [4] | [5] | [6] | [7] | [8] | [9] | [10] | [16]

CC(C)(C)C1CCCCC1O (stereo unspecified)
inactive: [1] | [2] | [12] | [7] | [13] | [10] | [16] | [11] | [17]

CN(C)CCOC(c1ccccc1)c1ccccc1
inactive: [1] | [18] | [19] | [3] | [4] | [5] | [8] | [9] | [10] | [16]

Cn1sccc1=O
active: [1] 187 µM | [18] 171 µM
inactive: [6] | [13] | [10]

C=COC(=O)C(C)(C)CCCCCC
active: [2] 142 µM | [19] 29.9 µM | [3] 31.3 µM | [4] 34.4 µM | [5] 30.3 µM | [8] 30.7 µM | [9] 26.7 µM | [10] 36.5 µM
inactive: [20] | [18] | [12] | [6] | [7] | [15]

O=C(c1ccccc1)c1ccccc1
inactive: [1] | [18] | [12] | [3] | [4] | [5] | [6] | [7] | [8] | [13] | [9] | [10] | [16] | [11] | [17]
active: [12] 168 µM | [10] 100 µM

CCCCCCCCCCCCCCCC(=O)OC
inactive: [1] | [2] | [12] | [6] | [7] | [13] | [14] | [10] | [16]

CC(C)c1c(C(=O)Nc2ccccc2)c(-c2ccccc2)c(-c2ccc(F)cc2)n1CC[C@@H](O)C[C@@H](O)CC(=O)O
inactive: [1] | [18] | [6] | [7] | [17]
active: [15] 20.3 µM and 19.6 µM | [10] 9.99 µM
